Molecules are shown by their SMILES.

Solute carrier family 2, facilitated glucose transporter member 1 (Homo sapiens), sequence (P11166 whole entry): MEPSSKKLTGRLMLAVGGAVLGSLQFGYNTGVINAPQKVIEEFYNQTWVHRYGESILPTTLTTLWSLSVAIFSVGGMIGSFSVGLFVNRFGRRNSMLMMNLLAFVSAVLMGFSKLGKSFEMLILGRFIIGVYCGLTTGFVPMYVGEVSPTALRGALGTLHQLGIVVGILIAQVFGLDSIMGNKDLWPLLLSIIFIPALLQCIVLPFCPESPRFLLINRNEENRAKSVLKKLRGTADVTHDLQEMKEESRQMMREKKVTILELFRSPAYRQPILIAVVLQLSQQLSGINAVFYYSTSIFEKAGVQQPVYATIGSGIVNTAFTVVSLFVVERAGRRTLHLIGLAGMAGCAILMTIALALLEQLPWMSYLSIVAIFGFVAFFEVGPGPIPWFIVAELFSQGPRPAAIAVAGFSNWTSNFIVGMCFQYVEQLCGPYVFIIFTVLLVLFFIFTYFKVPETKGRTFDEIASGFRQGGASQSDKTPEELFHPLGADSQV

The first experiment has as its target Solute carrier family 2, facilitated glucose transporter member 1 (Homo sapiens) (UniProt P11166). The experiment in a line: ST_JUDE_LEISH: Cytotoxicity at 2uM final concentration against transgenic Leishmania Mexicana promastigotes LmGLUT1 that are glucose transport deficient and complemented with the human glucose transporter GLUT1. Activity is measured by DNA content using SYBR green in vitro. Type of experiment: functional.
As to `COc1ccc2nccc([C@@H](O)CN3CCC(NC(=O)C(c4ccccc4C)N4CCC(Cc5ccccc5)CC4)CC3)c2c1` (stereo not given in full), the inhibition was 1.73%.

Regarding `COc1ccc(Nc2ncc3c(-c4cccc(NC(=O)Cc5cccnc5)c4)c[nH]c3n2)cc1OC`, the inhibition was -2.6%.

As to `N=C(N)NN=Cc1ccccc1OCc1ccccc1Cl`, the inhibition was -0.49%.

For the compound `COc1ccc(F)cc1-c1cccc(CNC2CCN(CC3Cn4c(=O)ccc5ccc(F)c3c54)CC2)c1` (stereo not given), the inhibition stood at 10.1%.

`O=C(Cc1cccc2ccccc12)N1CCc2cc3nccc(N4CCN5CCC[C@H]5C4)c3cc21`: the inhibition is 8.63%.

As to `CCCCSc1c(CNCCCCCCNCc2ccc3ccccc3c2SCCCC)ccc2ccccc12`, the inhibition worked out at 10.7%.

For the compound `Clc1ccc2c(NCCc3ccccn3)ccnc2c1`, the inhibition was 6.58%.

Take `Cc1[nH]c(C)c(-c2ccc(-c3ccc(OCC(F)(F)F)cc3)nc2)c(=O)c1Cl`: the inhibition turned out to be 5.76%.

Consider `O=C(Nc1ccc(OC2CCN(Cc3ccc(F)cc3)CC2)c(Cl)c1)c1ccc(F)cc1`, for which the inhibition turned out to be 2.58%.

Regarding `C=CCn1ccc2c3c(N)nc(N)nc3ccc21`, the inhibition was 66%.

As to `COc1ccc2nccc(N(C)CC3(O)CCN(CCc4ccc5c(c4)NC(=O)CS5)CC3)c2n1`, the inhibition came out at 6.99%.

As to `OCCOCCNCc1cccc(C#Cc2cc3ncnc(Nc4ccc(OCc5cccc(F)c5)c(Cl)c4)c3s2)n1`, the inhibition is -0.5%.

With `COc1ccc(-c2cccc(NC(=O)c3ccc(Cl)cc3)c2)cc1CN1CCNCC1`, the inhibition came to 2.69%.

With `O=C(Nc1cccc(C(F)(F)F)c1)Nc1nc2ccc([N+](=O)[O-])cc2s1`, the inhibition was 4.59%.

Regarding `O=C(Nc1ccc([N+](=O)[O-])cc1)Nc1nc2ccc(Cl)cc2s1`, the inhibition stood at 5.09%.

In the case of `CN(C)c1ccc(C2(c3ccccc3)N=C(N)N(CCCc3ccccc3)C2=O)cc1` (stereo not given), the inhibition came to 3.64%.

For `NC(=O)C1CCN(Cc2ccc(-c3ccc(-c4nc5cc(F)ccc5[nH]4)cc3)cc2)CC1`, the inhibition is 12.7%.

Regarding `Cc1ccc(S(=O)(=O)N(C)c2ccccc2C(=O)Nc2ccccc2Oc2ccccc2)cc1`, the inhibition was -0.78%.

As for `CN1CCC(NCc2ccc(-c3ccc(C(F)(F)F)cc3)cc2)CC1`, the inhibition is -0.71%.

Consider `CC(C)c1ccc(NC(=O)NC2CCN(CCCCCNC(=O)/C=C/c3ccc(Cl)c(Cl)c3)CC2)cc1`, for which the inhibition is -0.71%.

Regarding `CN1CCN(c2ncnc3ccc(NC(=O)Nc4ccc(Cl)c(Cl)c4)cc23)CC1`, the inhibition turned out to be 5%.

For `COc1ccc(-c2ccc(NC(=O)c3cccc(Cl)c3)c(F)c2)cc1CNC(C)C`, the inhibition was 9.29%.

With `Cc1cc2c(NC(=O)NC3CCN(Cc4ccc(Cl)c(Cl)c4)CC3)cccc2cn1`, the inhibition is 0.94%.

Take `Cc1cccnc1CNc1nccc2c(C)c(C)[nH]c12`: the inhibition worked out at 2.2%.

As to `COc1ccc2nccc(N(C)CC3(O)CCC(NCc4cc5c(cn4)OCCO5)CC3)c2n1` (stereo not given), the inhibition was 1.51%.

For `COc1ccc(NC(=O)c2ccc(-c3nc(-c4ccc(Cl)cc4)cs3)cc2)cc1N1CCN(C)CC1`, the inhibition stood at 0.97%.

Regarding `Oc1ccc(-c2ccccc2)cc1CN1CCCCC1`, the inhibition is 4.4%.

With `COc1cc2nc(N3CCN(C(=O)c4cccc(I)c4)CC3)nc(N)c2cc1OC`, the inhibition came to 5.23%.

In the case of `Cc1cccc(CN2CCCN(Cc3ccc(C(=O)Nc4ccc(Cl)cc4)cc3)CC2)c1`, the inhibition worked out at 11.2%.

Regarding `COc1ccc2nccc([C@@H](O)CN3CCC(NC(=O)C(c4cc5ccccc5s4)N4CCN(c5ccccc5OC)CC4)CC3)c2c1` (stereo not given in full), the inhibition came out at 1.84%.

For the compound `Cc1cc(C)c(NC(=O)NC2CCN(CCCCCNC(=O)/C=C/c3ccc(Cl)c(Cl)c3)CC2)c(C)c1`, the inhibition turned out to be 4.35%.

With `O=C(Nc1ccc(CN2CCCCC2)cc1)c1ccc(COc2ccc([N+](=O)[O-])cc2)o1`, the inhibition came out at 4.55%.

Turning to `CC(C)CNCc1ccc(-c2cccc(CNC3CCN(Cc4ccccc4)CC3)c2)cc1`, the inhibition was 3.21%.

In the case of `O=C(Cn1c2ccccc2c(=O)c2ccc(Cl)cc21)Nc1ccc(C(F)(F)F)cc1`, the inhibition was -0.52%.

For `CCNC(=O)CCc1cccc(Br)c1`, the inhibition is -1.73%.

On to `c1ccc(-c2cc(NCCNc3cc(-c4ccccc4)nc4ccccc34)c3ccccc3n2)cc1`, for which the inhibition was -1.99%.

Consider `Cc1ccc(Nc2nc3cc(Nc4ccnc(Nc5cccc(CS(C)(=O)=O)c5)n4)ccc3o2)cc1`, for which the inhibition amounted to 4.03%.

Regarding `CCCCCN1CCC(NC(=O)c2ccc(C(=O)Nc3ccc(C(C)C)cc3)cc2)CC1`, the inhibition was -0.86%.

Consider `c1ccc(CN2CCC(NCc3ccccc3-c3cccc(CNC4CCCC4)c3)CC2)cc1`, for which the inhibition came out at 6.21%.

For `CN(C)Cc1cccc(-c2ccc(NC(=O)c3ccc4c(=O)n(Cc5ccoc5)cnc4c3)cc2)c1`, the inhibition is 63.7%.

The next experiment addresses Hexose transporter 1 (Plasmodium falciparum) (UniProt O97467). Put plainly: ST_JUDE_LEISH: Cytotoxicity at 2uM final concentration against transgenic Leishmania Mexicana promastigotes LmPfHT that are glucose transport deficient and complemented with the Plasmodium falciparum hexose transporter. Activity is measured by DNA content using SYBR green in vitro. Format: functional.
On to `COc1ccc2nccc([C@@H](O)CN3CCC(NC(=O)C(c4ccccc4C)N4CCC(Cc5ccccc5)CC4)CC3)c2c1` (stereo not given in full), for which the inhibition was determined as 1.16%.

For the compound `COc1ccc(Nc2ncc3c(-c4cccc(NC(=O)Cc5cccnc5)c4)c[nH]c3n2)cc1OC`, the inhibition was -0.55%.

Turning to `N=C(N)NN=Cc1ccccc1OCc1ccccc1Cl`, the inhibition is 2.44%.

In the case of `COc1ccc(F)cc1-c1cccc(CNC2CCN(CC3Cn4c(=O)ccc5ccc(F)c3c54)CC2)c1` (stereo not given), the inhibition was 14.3%.

`O=C(Cc1cccc2ccccc12)N1CCc2cc3nccc(N4CCN5CCC[C@H]5C4)c3cc21`: the inhibition came out at 7.78%.

On to `CCCCSc1c(CNCCCCCCNCc2ccc3ccccc3c2SCCCC)ccc2ccccc12`, for which the inhibition is 5.83%.

For the compound `Clc1ccc2c(NCCc3ccccn3)ccnc2c1`, the inhibition was 6.15%.

On to `Cc1[nH]c(C)c(-c2ccc(-c3ccc(OCC(F)(F)F)cc3)nc2)c(=O)c1Cl`, for which the inhibition came out at 4.89%.

Consider `O=C(Nc1ccc(OC2CCN(Cc3ccc(F)cc3)CC2)c(Cl)c1)c1ccc(F)cc1`, for which the inhibition is 3.52%.

For `C=CCn1ccc2c3c(N)nc(N)nc3ccc21`, the inhibition came to 79.6%.

As to `COc1ccc2nccc(N(C)CC3(O)CCN(CCc4ccc5c(c4)NC(=O)CS5)CC3)c2n1`, the inhibition was 6.89%.

For `OCCOCCNCc1cccc(C#Cc2cc3ncnc(Nc4ccc(OCc5cccc(F)c5)c(Cl)c4)c3s2)n1`, the inhibition is 1.33%.

`COc1ccc(-c2cccc(NC(=O)c3ccc(Cl)cc3)c2)cc1CN1CCNCC1`: the inhibition is 0.49%.

`O=C(Nc1cccc(C(F)(F)F)c1)Nc1nc2ccc([N+](=O)[O-])cc2s1`: the inhibition was found to be 4.44%.

`O=C(Nc1ccc([N+](=O)[O-])cc1)Nc1nc2ccc(Cl)cc2s1`: the inhibition turned out to be 4.52%.

With `CN(C)c1ccc(C2(c3ccccc3)N=C(N)N(CCCc3ccccc3)C2=O)cc1` (stereo not given), the inhibition was 3.4%.

As for `NC(=O)C1CCN(Cc2ccc(-c3ccc(-c4nc5cc(F)ccc5[nH]4)cc3)cc2)CC1`, the inhibition is 12.7%.

For the compound `Cc1ccc(S(=O)(=O)N(C)c2ccccc2C(=O)Nc2ccccc2Oc2ccccc2)cc1`, the inhibition was -0.51%.

Consider `CN1CCC(NCc2ccc(-c3ccc(C(F)(F)F)cc3)cc2)CC1`, for which the inhibition is -0.76%.

Take `CC(C)c1ccc(NC(=O)NC2CCN(CCCCCNC(=O)/C=C/c3ccc(Cl)c(Cl)c3)CC2)cc1`: the inhibition was -0.91%.

Take `CN1CCN(c2ncnc3ccc(NC(=O)Nc4ccc(Cl)c(Cl)c4)cc23)CC1`: the inhibition is 2.35%.

On to `COc1ccc(-c2ccc(NC(=O)c3cccc(Cl)c3)c(F)c2)cc1CNC(C)C`, for which the inhibition amounted to 7.16%.

Consider `Cc1cc2c(NC(=O)NC3CCN(Cc4ccc(Cl)c(Cl)c4)CC3)cccc2cn1`, for which the inhibition was -0.05%.

On to `Cc1cccnc1CNc1nccc2c(C)c(C)[nH]c12`, for which the inhibition is 2.33%.

With `COc1ccc2nccc(N(C)CC3(O)CCC(NCc4cc5c(cn4)OCCO5)CC3)c2n1` (stereo not given), the inhibition was determined as 1.7%.

`COc1ccc(NC(=O)c2ccc(-c3nc(-c4ccc(Cl)cc4)cs3)cc2)cc1N1CCN(C)CC1`: the inhibition was 0.94%.

For `Oc1ccc(-c2ccccc2)cc1CN1CCCCC1`, the inhibition stood at 5.51%.

As for `COc1cc2nc(N3CCN(C(=O)c4cccc(I)c4)CC3)nc(N)c2cc1OC`, the inhibition was 3.9%.

For the compound `Cc1cccc(CN2CCCN(Cc3ccc(C(=O)Nc4ccc(Cl)cc4)cc3)CC2)c1`, the inhibition amounted to 11.3%.

In the case of `COc1ccc2nccc([C@@H](O)CN3CCC(NC(=O)C(c4cc5ccccc5s4)N4CCN(c5ccccc5OC)CC4)CC3)c2c1` (stereo not given in full), the inhibition was 1.89%.

With `Cc1cc(C)c(NC(=O)NC2CCN(CCCCCNC(=O)/C=C/c3ccc(Cl)c(Cl)c3)CC2)c(C)c1`, the inhibition was 2.53%.

As to `O=C(Nc1ccc(CN2CCCCC2)cc1)c1ccc(COc2ccc([N+](=O)[O-])cc2)o1`, the inhibition stood at 3.4%.

On to `CC(C)CNCc1ccc(-c2cccc(CNC3CCN(Cc4ccccc4)CC3)c2)cc1`, for which the inhibition is 3.32%.

Consider `O=C(Cn1c2ccccc2c(=O)c2ccc(Cl)cc21)Nc1ccc(C(F)(F)F)cc1`, for which the inhibition was -1.32%.

Take `CCNC(=O)CCc1cccc(Br)c1`: the inhibition is -1.52%.

For the compound `c1ccc(-c2cc(NCCNc3cc(-c4ccccc4)nc4ccccc34)c3ccccc3n2)cc1`, the inhibition is 6.2%.

With `Cc1ccc(Nc2nc3cc(Nc4ccnc(Nc5cccc(CS(C)(=O)=O)c5)n4)ccc3o2)cc1`, the inhibition came to 2.49%.

`CCCCCN1CCC(NC(=O)c2ccc(C(=O)Nc3ccc(C(C)C)cc3)cc2)CC1`: the inhibition was -0.06%.

Regarding `c1ccc(CN2CCC(NCc3ccccc3-c3cccc(CNC4CCCC4)c3)CC2)cc1`, the inhibition turned out to be 2.62%.

As for `CN(C)Cc1cccc(-c2ccc(NC(=O)c3ccc4c(=O)n(Cc5ccoc5)cnc4c3)cc2)c1`, the inhibition came out at 54.6%.

The values above are taken from ChEMBL document CHEMBL3433997, “St. Jude Leishmania screening dataset” (2016).
